# From PubChem BioAssay
# The list is not random: actives were taken first. Their share in the collection is about 19%.
# ELG1 DNA repair: ELG1-dependent DNA repair inhibition; HEK293T ELG1-luciferase reporter, luminescence, 16 h; DNA damage induced by 5-fluorouridine; Potency, µM (highest dose often 46.1 µM), without a hit: at the top dose activity change, negative = inhibition, hits mostly inhibitors; hit rate 2.3% among 330,000; AID 504467; note: potency is the fitted concentration of half-maximal effect; nearly all actives have a fitted effect of over 55% in size
#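 5-Fluorouridine DNA damage + compound/DMSO, 2,000 cells/well, 16 h, 37 °C/5% CO2. ONE-Glo, 30 min RT, luminescence. Readout = decrease in reporter signal.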
# HT1080 IDH1KD tx: toxicity to HT-1080 IDH1 knockdown cells (counter line); HT-1080 IDH1 knockdown viability, ATP luminescence, 48 h; Potency, µM (top dose mostly 46.1 µM), without a hit: at the highest dose activity, negative = toxicity, most hits filed as cytotoxic; hit rate 2% among 360,000;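 note: potency is the fitted concentration of half-maximal effect; 0% = DMSO wells and -100% = cell-free medium wells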
#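 % activity derives from luminescence (CellTiter-Glo), normalised to DMSO and no-cell wells. HT-1080-IDH1KD cells, 750/well, had 48 h compound exposure at 37 °C.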
# IL1B secr inh: inhibitors of inflammasome signaling (IL-1 beta secretion) | hit rate 4.7% among 360,000 | activity change, % at 57.5 µM | THP-1 LPS/ATP IL-1B secretion, AlphaLISA, 16 h; active compounds read low; in the data active = activity change below about -50%; inconclusive = mostly about -30% to -49%
#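 THP-1 cells pretreated 1 hr with compounds (up to 57.5 uM final), then stimulated with LPS (250 ng/mL final) plus ATP (1.25 mM final); secreted IL-1B measured by AlphaLISA after 16 hr, decreased signal indicating inhibition.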
# TDP1 cell noCPT: qHTS for Inhibitors of human tyrosyl-DNA phosphodiesterase 1 (TDP1): qHTS in cells in absence of CPT; AID 686978, 2013; Potency, µM (doses to about 46.2 µM), for the others: top-dose activity change, negative = growth inhibition, most hits filed as inhibitors; hit rate 15% among 420,000; DT40 Tdp1-/- hTDP1 cells, no CPT, ATP luminescence, 48 h; note: potency is the fitted concentration of half-maximal effect; nearly all actives have a fitted effect of over 55% in size
#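 Compound effects on proliferation are scored in DT40 Tdp1-/-;hTDP1 cells in the absence of CPT. ATP levels (CellTiter-Glo luminescence) are recorded after a ≥48 hr, 37 °C incubation.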
# HT1080NT lethal: kills 2HG-producing HT-1080-NT fibrosarcoma cells; HT-1080-NT fibrosarcoma viability, CellTiter-Glo ATP luminescence, 48 h; hit rate 1.6% among 360,000; Potency, µM (series often up to 46.1 µM), for the others: at the top dose activity, negative = less viability, hits mostly cytotoxic;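 note: NT is the 2HG producing partner of a matched IDH1 knockdown line; potency is the fitted concentration of half-maximal effect; 0% = DMSO-treated cells and -100% = media-only wells without cells; nearly all actives have a fitted effect of over 55% in size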
#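 Fibrosarcoma NT cells, 750 per well in 5% FBS RPMI, were exposed to compound for 48 hours. Viability: CellTiter-Glo luminescence.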
# DT40 TDP1 CPT: growth inhibition of DT40 Tdp1-/-;hTDP1 cells with camptothecin (screen for TDP1 inhibitors); chicken DT40 Tdp1-/-;hTDP1 cells + 20 nM CPT, ATP luminescence, 48 h; Potency, µM (top dose mostly 46.2 µM), without a hit: at the highest dose activity change, negative = growth inhibition, hits mostly inhibitors; hit rate 12% among 420,000; AID 686979; note: potency is the fitted concentration of half-maximal effect; nearly all actives have a fitted effect of over 55% in size
#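 Chicken DT40 Tdp1-/- cells stably complemented with human TDP1 were seeded at 400 cells/well in medium containing 20 nM camptothecin, exposed to pin-transferred compounds, and grown at 37 °C for at least 48 hr. Viability was read as ATP luminescence.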
# The depositor's hits bear a star; i = inactive; ? = inconclusive; / = no result shown; [ ] = another dose, or the depositor's remark. Unless noted, calls come from the whole dose curve; as a rule, active = well fitted curve in the direction sought with a large enough effect; inconclusive = small, poorly fitted or top-dose-only effect, or another doubt; inactive = no such curve, though single readings can be large; an effect the other way counts as inactive or inconclusive. Unless noted, % is set by controls: 0 for no effect and ±100 for the full control effect.
SMILES,ELG1 DNA repair,HT1080 IDH1KD tx,IL1B secr inh,TDP1 cell noCPT,HT1080NT lethal,DT40 TDP1 CPT
Cc1ccc(S(=O)(=O)Nc2cccc(-c3cn4ccsc4n3)c2)cc1,?,?,9,21µM*,?,?
Cc1nccn1CC(O)Cn1c2ccccc2c2ccccc21 (stereo not drawn),?,-25%,-53*,?,?,?
CON=C1C=C(C)C(=O)C(C)=C1C,/,14%,0,10%,9%,13%
Cc1ccc(C(=O)NCCCN2CCOCC2)cc1Cl,?,-2%,13,-3%,14%,29%
O=c1c2[nH]c3ccccc3c2ncn1Cc1ccco1,?,-7%,3,-1%,-4%,-3%
Cc1ccc(C(=O)N(C)CC(=O)Nc2ccc(Cl)c(C(F)(F)F)c2)cc1S(=O)(=O)N1CCCCC1,?,?,-23,23µM*,?,?
COc1ccc(/C=N/NC(=O)c2ccncc2)c(OC)c1,1%,14%,30,8%,-1%,7%
COC(=O)C1=C(C)NC(C)=C(C(=O)OCCCN2CCC(c3ccccc3)(c3ccccc3)CC2)C1c1cccc([N+](=O)[O-])c1 (stereo not drawn),/,/,/,11µM*,/,18µM*
COc1ncccc1-c1cc2nc(NCCNC(C)=O)n(C)c(=O)c2s1,/,24%,26,?,0%,?
CCOC(=O)C1=C(N)c2ccccc2CC1C1CCCC1 (stereo not drawn),0%,-1%,-8,?,0%,26µM*
CCn1c(=S)sc2c(=O)[nH]c(SCC(=O)Nc3cc(OC)ccc3OC)nc21,17%,-11%,40,25%,-19%,-17%
Cc1ccc(CS(=O)Cc2ccc(C(=O)NCc3ccccc3Cl)o2)cc1 (stereo not drawn),-2%,-2%,-24,?,-8%,?
COc1ccc(OC)c(NC(=O)NCCCCc2ccccc2)c1,?,2%,i,?,-4%,?
O=C(O)CCc1ccc2ccccc2c1,/,/,/,-27%,/,4%
O=C(CCl)Nc1ccccc1Sc1ccc(Cl)cc1,?,?,-100*,?,?,21µM*
COc1cc2ncnc(NCCCN3CCOCC3)c2cc1OC,11%,0%,-2,4%,9%,6%
CCOC(=O)c1nn(-c2ccccc2C)c(=O)c2c(N)scc12,9%,-8%,-8,?,-6%,?
O=C1CSc2ccc(C(=O)Nc3cccc(S(=O)(=O)Nc4ccc(Br)cc4)c3)cc2N1,13µM*,/,?,8.2µM*,/,18µM*
O=C(COc1cccc(F)c1)NNC(=O)Cc1ccc(Br)cc1,7%,-1%,5,0%,-2%,-12%
Cn1c(NN)nc2sc3c(c2c1=O)CC(C)(C)OC3,-5%,13µM*,46,?,?,?
CC(=O)N1c2ccc(S(=O)(=O)N3CCCCCC3)cc2CC1C(=O)NC(C)C (stereo not drawn),/,/,/,-5%,/,-17%
Cc1cc(C)n(CCc2nc3c4ccccc4nc(N4CCN(c5ccc(F)cc5)CC4)n3n2)n1,/,/,/,-12%,/,-8%
Cc1onc(-c2ccccc2)c1C(=O)N1CCN(S(=O)(=O)c2ccccc2Br)CC1,?,7%,37,15µM*,0%,?
COc1cc(/C=C/C(=O)Nc2ccc(S(=O)(=O)Nc3onc(C)c3C)cc2)cc(OC)c1OC,/,5%,-12,-2%,2%,9%
COc1ccc(C(=O)NC(=O)COC(=O)C2COc3ccccc3O2)cc1 (stereo not drawn),10%,5%,10,-25%,2%,-14%
SMILES,ELG1 DNA repair,HT1080 IDH1KD tx,IL1B secr inh,TDP1 cell noCPT,HT1080NT lethal,DT40 TDP1 CPT
COc1ccc(/C=C2\SC(=O)N(CC(=O)Nc3ccc(F)cc3)C2=O)cc1O,?,-23%,?,15µM*,-1%,?
O=c1c(-c2ccco2)[n+]([O-])c2ccccc2n1OCc1ccccn1,-5%,1%,-4,-23%,15%,-21%
CC(=O)N1CCN(c2ccc(NC(=O)c3ccc4c(c3)OCO4)cc2)CC1,25%,-9%,-14,-1%,-13%,-13%
O=C(CSc1nc(N2CCOCC2)nc(N2CCOCC2)n1)Nc1ccc(Cl)cc1Cl,9%,1%,-1,?,3%,?
CC(=O)Nc1ccc(CN(C)c2c(C)nc3ccc(C(=O)N(C)Cc4ccccc4)cn23)cc1,/,0%,0,16µM*,0%,?
COc1ccc(C2c3ccc(O)cc3Oc3ncn4nc(-c5ccco5)nc4c32)cc1OC (stereo not drawn),2%,18µM*,32,?,?,16µM*
CCOC(=O)c1[nH]c2ccccc2c1NC(=O)c1ccc(S(=O)(=O)N(C)C)cc1,-11%,4%,0,-24%,-1%,-7%
Cc1ccc(COc2ccccc2C(=S)N2CCCC2)cc1,4%,1%,8,21µM*,0%,?
CC(=O)OCC(=O)C1(O)CCC2C3CCC4=CC(=O)CCC4(C)C3(F)C(O)CC21C (stereo not drawn),/,?,-53*,-21%,19%,-5%
Cc1ccc2c(=O)cc(C(=O)Nc3ccc(S(=O)(=O)Nc4nc(C)cc(C)n4)cc3)oc2c1,/,/,/,-26%,/,-9%
CN(c1ccc(OCC(=O)Nc2ccc(S(N)(=O)=O)cc2)cc1)S(=O)(=O)c1ccc(F)cc1,/,-2%,20,?,-4%,?
CN(c1ccccc1)S(=O)(=O)c1cccc(C(=O)NCCc2ccc(O)c(O)c2)c1,?,?,14,12µM*,-26%,8.2µM*
